KDM5B inh: KDM5B demethylase inhibition; Q9UGL1; KDM5B demethylase, FDH-coupled NADH fluorescence (FDH is formaldehyde dehydrogenase); Potency, µM (highest dose often 57.7 µM), actives largely listed as inhibitors; 220,000 compounds, 2.6% hits; AID 1347165; also: potency is read from the fitted curve at half-maximal effect; 0% is about no effect; nearly all actives have a fitted effect of over 70% in size
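Measured: NADH fluorescence change, 30 min, RT. System: KDM5BΔAP 200 nM final, H3K4me3 peptide, α-KG, Fe(II), ascorbate, NAD⁺ plus FDH, pH 7.5 HEPES. Compounds: titrated, 10 min pre-incubation with enzyme.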
IP6K1 inh: inhibitors of human IP6K1 | IP6K1 kinase, ADP-Glo luminescence, 2 h; active compounds read low | Q92551 | 140,000 compounds, 0.81% hits | activity change, % (series mostly up to about 58 µM); in the data active = activity change below about -25%; also: % is scaled to controls: 0 for no effect and ±100 for the full control effect
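ADP-Glo luminescence measures ADP made by human IP6K1 during a 2 h RT reaction with ATP/IP6 (mix at 1.3 mM/130 uM); top library doses 57.5 and 19.1 uM final.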
SNCA viab count: counter-screen for SNCA expression inhibitors: cell viability; AID 1671193; 150,000 compounds, 0.12% hits; HEK-293-SNCA-luc viability, GF-AFC fluorescence, 24 h; Potency, µM (titrated, usually from 57.1 µM), for the others: at the highest dose activity change, negative = cytotoxicity, most hits filed as cytotoxic;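 also: potency is read from the fitted curve at half-maximal effect; 0% = DMSO-treated cells and -100% = medium-only wells without cells; nearly all actives have a fitted effect of over 30% in size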
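HEK-293-SNCA-luc cells (1500/well) plated 24 h, then exposed 24 h to a dilution series; GF-AFC added 30 min at 37C, fluorescence 405/540 nm; normalised to medium-only and DMSO wells, Hill fit.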
SNCA expr inh: reduces expression of the alpha-synuclein gene; HEK-293 SNCA-luciferase knock-in, luminescence, 24 h; Potency, µM (series often up to 57.2 µM), without a hit: at the highest dose activity change, negative = inhibition, usual class: inhibitors; 140,000 compounds, 0.17% hits;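 also: potency is read from the fitted curve at half-maximal effect; plate controls were DMSO cells for no effect and cell-free wells for full effect; nearly all actives have a fitted effect of over 45% in size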
* hit, by the source's call; [ ] = dose if it differs, or a comment. Hits are enriched below; roughly 2.8% of the tested compounds scored in any of these assays. Unless noted, calls follow the shape of the dose curve; as a rule, active = well fitted curve in the direction sought with a large enough effect; inconclusive = small, poorly fitted or top-dose-only effect, or another doubt; inactive = no such curve, though single readings can be large; an effect the other way counts as inactive or inconclusive.

For COCCOC1CCOC2(CCN(C(=O)Cc3c[nH]c4ccccc34)CC2)C1 (stereo unspecified) the results were KDM5B inh inactive, IP6K1 inh -2, SNCA viab count 5%[12.5 µM] and SNCA expr inh -22%.
Screening COc1cccc(CC2(CO)CCCN(c3ccc(-c4nccn4C)nn3)C2)c1 (stereo unspecified) returned KDM5B inh 20µM*, IP6K1 inh 5, SNCA viab count inconclusive and SNCA expr inh -13%.
For O=C(NCCc1ccccn1)c1ccc(-c2nnc3ccc(NC(=O)C4CCC4)cn23)cc1 the results were KDM5B inh inconclusive, IP6K1 inh -9, SNCA viab count -11% and SNCA expr inh 8%.
`Cc1ccc(C(=O)NCc2nnc3cc(-c4nc(C(C)C)no4)ccn23)cc1F` gave KDM5B inh 7.1µM*, IP6K1 inh 10, SNCA viab count -15% and SNCA expr inh -22%.
For O=C(O)c1ccc(Sc2ccccn2)cc1 the results were KDM5B inh inactive.
`N#Cc1c(SCCN2CCOCC2)nc(N2CCCC2)c2c1CCCC2` gave KDM5B inh inactive.
For COc1cccc(CN2C(=O)OC3(CCN(Cc4c[nH]c5ccccc45)CC3)C2(C)c2cccnc2)c1 (stereo unspecified) the results were KDM5B inh inactive, IP6K1 inh -9, SNCA viab count -4% and SNCA expr inh inconclusive.
`COc1ccc(-c2ccc3c(n2)CN(Cc2ccc(F)cc2)C(=O)CO3)cc1` gave KDM5B inh 22µM*, IP6K1 inh -3, SNCA viab count inconclusive and SNCA expr inh inconclusive.
For O=C(Nc1ccc(Cl)cc1Cl)c1ccc2cncn2c1 the results were KDM5B inh 28µM*, IP6K1 inh -5, SNCA viab count -2%[87.6 µM] and SNCA expr inh 97%[87.6 µM].
Screening O=C(NCc1ccc(F)cc1)[C@@H]1OCCN(C2CC2)[C@H]1c1ccccc1 returned IP6K1 inh 5, SNCA viab count -2% and SNCA expr inh -7%.
COCc1ccc2c(c1)c(OC(C)(C)C(=O)NCCCn1ccnc1)nn2CCC(C)C was read as KDM5B inh 35µM*, IP6K1 inh 5, SNCA viab count 4% and SNCA expr inh 28%.
`CNC(=O)c1ccc(Nc2ncc(C(F)(F)F)c(NCc3nccnc3N(C)S(C)(=O)=O)n2)cc1` gave IP6K1 inh -4, SNCA viab count inconclusive and SNCA expr inh 21µM*.
Screening O=C(NCc1ccc2c(c1)OCO2)c1ccc(-c2ccc(N3CCSCC3)nc2)cc1 returned KDM5B inh 28µM*, IP6K1 inh -2, SNCA viab count -15% and SNCA expr inh 32%.
For COc1ccc(CCNC(=O)c2cccnc2N2CC3CC(C2)[C@H]2CCCC(=O)N2C3)cc1OC (stereo partly specified) the results were KDM5B inh inconclusive, IP6K1 inh 19, SNCA viab count 5% and SNCA expr inh 6%.
For Cc1ccc(C)c(C(O)Cn2ccn3nc(-c4cccs4)cc3c2=O)c1 (stereo unspecified) the results were KDM5B inh 20µM*, IP6K1 inh -4, SNCA viab count -18% and SNCA expr inh 18%.
For CC1(C)[C@H](Cc2cc(COc3ccccc3)on2)C[C@@H]1NC(=O)COc1ccccc1 the results were KDM5B inh inactive, IP6K1 inh -14, SNCA viab count -20%[87.6 µM] and SNCA expr inh -23%[87.6 µM].
Cc1cc(C(=O)NCC2Cn3cccc3CN2C)nn1C (stereo unspecified) was read as KDM5B inh 25µM*, IP6K1 inh 5, SNCA viab count 0% and SNCA expr inh 5%.
CCCc1ccc(S(=O)(=O)N2CCc3nc4cc[nH]n4c(=O)c3C2)cc1 was read as KDM5B inh 14µM*, IP6K1 inh 0, SNCA viab count 0% and SNCA expr inh inconclusive.
`CCOc1ccccc1CNC(=O)c1cc(NC(C)=O)cc2nc(C)ccc12` gave KDM5B inh 14µM*, IP6K1 inh 14, SNCA viab count 0% and SNCA expr inh 5%.
CCCOc1nccnc1NC1CCN(C(=O)C2CCCO2)CC1 (stereo unspecified) was read as KDM5B inh 25µM*, IP6K1 inh 4, SNCA viab count 10% and SNCA expr inh 14%.
For COCCCNc1nc2c(S(=O)(=O)c3ccc(C)cc3)nnn2c2ccccc12 the results were KDM5B inh 79µM*, IP6K1 inh -5, SNCA viab count -1% and SNCA expr inh inconclusive.
CNC(=O)c1cc(-c2ccc(OC)nc2)cc2c1OCCN2Cc1cccnc1 was read as KDM5B inh 28µM*, IP6K1 inh -21, SNCA viab count 9%[87.6 µM] and SNCA expr inh -4%[87.6 µM].
Screening C#CCn1c(=O)n(-c2cccc(Cl)c2C)c(=O)c2c3c(sc21)CN(C(C)=O)CC3 returned KDM5B inh inactive, IP6K1 inh 6, SNCA viab count -25% and SNCA expr inh 4µM*.
Cc1ccc(NS(=O)(=O)c2ccc(C(=O)N(C)Cc3ccccc3)cc2)cc1C was read as KDM5B inh inactive.
`COc1ncccc1-c1nc(N2CCOCC2)cc2c1CN(CC(F)(F)F)C2=O` gave KDM5B inh inconclusive, IP6K1 inh 16, SNCA viab count -11%[87.6 µM] and SNCA expr inh 12%[87.6 µM].
`Cc1ccc(C2=NC3(CCN(C(=O)c4cccc5[nH]ccc45)CC3)ON2)cc1` gave KDM5B inh 32µM*, IP6K1 inh -3, SNCA viab count -22% and SNCA expr inh 36%.
Screening CC(=O)N1CCCC(c2nnc3n2CCNC3)C1 (stereo unspecified) returned KDM5B inh 79µM*, IP6K1 inh 5, SNCA viab count 1% and SNCA expr inh -17%.
CC(C)CNC(=O)c1cc2cn(C3CC3)cc2s1 was read as KDM5B inh inconclusive, IP6K1 inh 2, SNCA viab count 5% and SNCA expr inh -17%.
CC(C)CNc1ccc2c(n1)C(C)(C(=O)NC1CCC(O)CC1)CN(Cc1ccccc1)C2 (stereo unspecified) was read as KDM5B inh inactive, IP6K1 inh -1, SNCA viab count -18% and SNCA expr inh inconclusive.
Cc1noc2c(-c3ccc(N4CCOCC4)cc3)cc(-c3cccnc3)nc12 was read as KDM5B inh inconclusive, IP6K1 inh 0, SNCA viab count 28%[87.6 µM] and SNCA expr inh inconclusive.
For CC(C)NC(=O)N[C@H]1C[C@H]2C(=O)NC[C@@H](CCC(=O)N3CCN(c4ccccn4)CC3)N2C1 the results were KDM5B inh 25µM*, IP6K1 inh 1, SNCA viab count -3% and SNCA expr inh 2%.
`C=CCOC(=O)C1=C(C)N=C2SC=C(CC(=O)N3CCCC3)N2C1c1cccc(OC)c1OC` (stereo unspecified) gave KDM5B inh 28µM*, IP6K1 inh 14, SNCA viab count -12% and SNCA expr inh -14%.
`C[S+](=O)([O-])c1ccc(-c2nc(C(=O)NCc3ccc(F)cc3)n3ccncc23)cc1` gave KDM5B inh inactive, IP6K1 inh -14, SNCA viab count 14% and SNCA expr inh -3%.
`O=C(O)c1n[nH]c2c1C[C@H]1C[C@@H]21` gave IP6K1 inh -6 and SNCA viab count 0%.
`COc1cccc(-c2nc(-c3c(C)noc3C)cc3[nH]c(C)cc23)c1OC` gave KDM5B inh inactive, IP6K1 inh 0, SNCA viab count -22%[87.6 µM] and SNCA expr inh 17%[87.6 µM].

Bioassay records from PubChem.
